# This is a sample that favours compounds with a hit; in the whole collection about 12% have one here.
# JMJD2A Tudor: blocks the human JMJD2A Tudor domain; O75164; Potency, µM (titrated, usually from 114 µM), for the others: top-dose activity change, negative = inhibition, actives largely listed as inhibitors; 390,000 compounds, 4.4% hits; AID 504339; AlphaScreen JMJD2A-Tudor / H3K4me3 peptide binding; also: % is scaled to controls: 0 for no effect and ±100 for the full control effect; nearly all actives have a fitted effect of over 50% in size
# G9a block: blocks human histone lysine methyltransferase G9a; 350,000 compounds, 8.8% hits; Potency, µM (top dose mostly 102 µM), without a hit: at the top dose activity, negative = inhibition, usual class: inhibitors; G9a H3K9 monomethylation, AlphaScreen, 2 h; also: % is scaled to controls: 0 for no effect and ±100 for the full control effect; nearly all actives have a fitted effect of over 75% in size
#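 Using a bead-based AlphaScreen, monomethylated H3K9 product from 2 h room-temperature reactions (G9a 20 nM, peptide 500 nM, SAM 20 uM) was detected with 0.5 ug/mL rabbit anti-H3K9me1 antibody.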
# BAZ2B inh: BAZ2B (human) inhibition. Q9UIF8. AlphaScreen BAZ2B-H3K14Ac peptide displacement. Potency, µM (highest dose often 114 µM), without a hit: at the highest dose activity change, negative = inhibition, actives largely listed as inhibitors. 360,000 compounds, 4.4% hits. AID 504333; also: % is scaled to controls: 0 for no effect and ±100 for the full control effect; nearly all actives have a fitted effect of over 60% in size
#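 Complex of BAZ2B and biotin-H3K14Ac (50 nM apiece) forms over 30 min at RT, then faces library compounds up to 110 uM for another 30 min; AlphaScreen beads added, 20 min dark incubation, luminescence read.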
# Sfp PPTase inh: inhibitors of Bacillus subtilis Sfp phosphopantetheinyl transferase | Potency, µM, inactives show largest response in the series, negative = inhibition, most hits filed as inhibitors | 310,000 compounds, 3.5% hits | Q9F4F7 | Biochemical Sfp PPTase activity, qHTS;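 also: the enzyme is Sfp with the accession as filed and its product quenches rhodamine fluorescence; 0% = enzyme reaction without inhibitor and -100% = no enzyme wells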
#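 Fluorescence-quenching assay with 15 nM Sfp, 5 uM rhodamine-CoA and 12.5 uM BHQ-2-labelled ybbR peptide in pH 7.6 Hepes/MgCl2 buffer. Enzyme was pre-incubated with compound for 15 min at room temperature. Rate was taken from the 30-min fluorescence change (525/598 nm).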
# L3MBTL1 inh: blocks human L3MBTL1; AID 485360; AlphaScreen L3MBTL1–H3K9me1 peptide binding; 230,000 compounds, 0.66% hits; Potency, µM (titrated, usually from 57.1 µM), for inactives: at the top dose activity, negative = inhibition, usual class: inhibitors; also: % is scaled to controls: 0 for no effect and ±100 for the full control effect; nearly all actives have a fitted effect of over 60% in size
#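 First, the protein-peptide complex forms for 30 min at room temperature (L3MBTL1 50 nM, biotinylated H3K9me1 peptide 75 nM). Next, compounds are pin-transferred and incubated 30 min. Finally, AlphaScreen beads are added and read after 30 min.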
# HP1b chromo inh: blocks HP1-beta chromodomain binding to methylated histone tails; P83916; AlphaScreen HP1-beta / biotin-H3K9me3 peptide binding; Potency, µM (highest dose often 114 µM), for inactives: at the highest dose activity change, negative = inhibition, most hits filed as inhibitors; 390,000 compounds, 0.56% hits; also: nearly all actives have a fitted effect of over 70% in size
#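 Compound inhibition of the preformed complex between 50 nM HP1-beta and 50 nM biotinylated H3K9me3 peptide was read by AlphaScreen. Buffer was PBS pH 7.4 with 0.01% Tween-20. Incubations ran 30 min at room temperature, with 10 ug/mL donor/acceptor beads.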
# * marks the source's active call; other numbers are inactive results; ? = inconclusive; . = no result shown; [ ] = remark or other dose. Calls follow the shape of the dose curve; as a rule, active = well fitted curve in the direction sought with a large enough effect; inconclusive = small, poorly fitted or top-dose-only effect, or another doubt; inactive = no such curve, though single readings can be large; an effect the other way counts as inactive or inconclusive. Potency is read from the fitted curve at half-maximal effect.
SMILES,JMJD2A Tudor,G9a block,BAZ2B inh,Sfp PPTase inh,L3MBTL1 inh,HP1b chromo inh
Cc1ccc(NC2=C(CC(=O)O)C(c3ccc(F)cc3)N(c3ccc(C)cc3)C2=O)cc1 (centres undefined),-15%,-35%[59 µM],-22%,.,.,21%
O=C(N/N=C/c1ccccc1O)c1cccc(C(F)(F)F)c1,?,-5%[59 µM],?,21%,-10%,34%
CC1CCC2C(=O)OC(CN3C(=O)c4ccccc4C3=O)CN2C1c1ccc(Br)cc1 (centres undefined),.,.,.,8%,.,.
Cc1ccc(-c2cc(C(=O)NCc3ccccc3)c3c(-c4ccc(C)cc4)[nH]nc3n2)cc1,11%,6%[59 µM],5%,.,.,11%
CCOC(=O)N1CCN(c2c(N3CCN(c4ccccn4)CC3)c(=O)c2=O)CC1,-11%,?,-1%,20%,1%,39%
COc1cccc(-c2nnc(SCC(=O)NCc3ccc4c(c3)OCO4)n2Cc2ccco2)c1,-11%,45µM*,?,40µM*,.,25%
Cc1ccc(C)n1-c1ccc(C(=O)N/N=C/c2ccncc2)cc1,79µM*,-21%,.,10%,-12%,?
CCCCCCCC1=CC2=CC(=O)C(C)(OC(C)=O)C(=O)C2=CN1CCc1ccccc1 (centres undefined),.,40µM*,?,-6%,-14%,.
O=C(Cn1nc(-c2ccc(Cl)cc2)c2ccccc2c1=O)NCC1CCCO1 (centres undefined),35µM*,7%,10%,-9%,11%,?
O=C(NC(=S)Nc1nc2ccc(F)cc2s1)c1ccco1,-6%,0%,.,56µM*,.,9%
CCN(Cc1ccncc1)C(=O)c1cc(COc2ccc(F)cc2Cl)on1,-18%,.,-6%,7%,.,9%
O=C(/C=C/c1ccc2c(c1)OCCCO2)c1ccc2ccccc2c1O,28µM*,11µM*,10µM*,40µM*,?,25µM*
CCOCCCN1C(=O)c2[nH]nc(-c3ccccc3O)c2C1c1ccc(CC)cc1 (centres undefined),?,-11%[59 µM],-12%,.,.,21%
Cc1ccc(NC(=O)COCc2cc(-c3cccs3)on2)cc1Cl,12%,6%[59 µM],12%,.,.,8%
Cc1c(C(=O)OC(C)C(C)C[N+](C)(C)C)oc2ccccc12 (centres undefined),56µM*,13µM*,-20%,5%,.,14%
Cc1cccc(C)c1OCCCCN1CCCCC1,28µM*,79µM*,?,-11%,-7%,?
Nc1ccccc1SCc1cn2cccnc2n1,-25%,35µM*,9%,-12%,-4%,33%
COc1cc(NC2c3ccccc3C(=O)N2Cc2ccc3c(c2)OCO3)cc(OC)c1 (centres undefined),?,50µM*,?,-3%,.,-9%
O=C(Nc1ccc2oc(-c3cccnc3)nc2c1)c1ccc(Br)o1,-13%,20µM*,-8%,50µM*,.,12%
Cc1sc2nc(CSC(C)C(=O)N(C)CC(=O)Nc3ccccc3C(F)(F)F)[nH]c(=O)c2c1C (centres undefined),-21%,?,3%,.,4%,10%
N#Cc1ccccc1NC(=O)COc1ccccc1C(=O)Nc1ccccc1,-23%,.,.,.,27%,7%
Cc1nn(-c2ccccc2)c(C)c1NC(=O)COC(=O)/C=C/c1ccccc1,-6%,-32%,11%,.,6%,11%
Cn1ncc(Br)c1C(=O)N1CCCCCC1,-2%,32µM*,4%,2%,.,13%
CCOC(=O)C1(CCOC)CCN(Cc2ccc3nonc3c2)CC1,-13%,-43%,-1%,14%,7%,20%
Cc1cc2c(s1)c1cnn(Cc3c(F)ccc(F)c3F)c(=O)c1n2C,-5%,.,.,.,.,.
SMILES,JMJD2A Tudor,G9a block,BAZ2B inh,Sfp PPTase inh,L3MBTL1 inh,HP1b chromo inh
CCOC(=O)Cn1c(COc2ccccc2OC)[n+](C)c2ccccc21,-1%,.,.,.,.,48%
CC1CCc2[nH]c3ccc(C(=O)N(C)CC(=O)Nc4ccc(F)cc4)cc3c2C1 (centres undefined),?,?,?,2%,.,?
O=C(NNc1cc(C(F)(F)F)ccc1Cl)c1ccc(=O)[nH]c1,-14%,-32%,4%,56µM*,.,2%
C=CCc1cc(Cl)ccc1OCCCNC(C)C,32µM*,8.9µM*,56µM*,-20%,10%,?
CC(=O)N(C[C@@H](O)CO)c1c(I)c(C(=O)NC[C@@H](O)CO)c(I)c(C(=O)NC[C@@H](O)CO)c1I,.,14%[21.5 µM],.,18%,.,.
O=C1c2ccccc2C(=O)N1N(c1ccccc1)c1ccccc1,-33%,.,.,.,.,-14%
O=C(CSc1nc2ccccc2s1)NNC(=S)Nc1ccccc1,-14%,3.5µM*,1%,?,-14%,5%
COC(=O)/C=C1/SC(=NC(=O)c2ccc(OC)cc2)NC1=O,-7%,4%[0.0925 µM],?,-18%,.,31%
CCCc1nc2oc3cc(OC)ccc3c(=O)c2c(=O)n1Cc1ccco1,?,-20%[59 µM],?,32µM*,.,-11%

# Compound activity deposited in PubChem by National Center for Advancing Translational Sciences (NCATS).
